In PubChem BioAssay (NCI):
Several values for one entry are separate records, joined by “and”; a condition that tells them apart may be missing. Identical values can stand only once. Compounds without any hit were thinned out: in the full panel of roughly 83,000, 20% have a hit.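 Growth was measured after 48 h exposure to one concentration of compound in 96-well plates. Values under 10 count as active.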 Unmarked numbers belong to inactive results. Activity calls are given as the source filed them.

Each compound was assayed on HL-60(TB) leukemia (assay: NCI-60 one-dose screen, 48 h (100 = growth as untreated, 0 = no growth, -100 = all killed)). Details: 10 µM unless noted.

| Compound | growth |
| --- | --- |
| COc1ccc(NC2=C(Cl)C(=O)C(C)=C(C)C2=O)cc1 | 37.4% |
| O=S(=O)(Oc1ccc(-c2cn3ccoc3n2)cc1)c1cccc(C(F)(F)F)c1 | 105% |
| CC1(C)CC[C@]2(C(=O)O)CC[C@]3(C)C(=CC[C@@H]4[C@@]5(C)CC[C@H](NOCCCN)C(C)(C)[C@@H]5CC[C@]43C)[C@@H]2C1 | 20.2% |
| CC(C)=CCC[C@](C)(O)[C@H]1CC[C@]2(C)[C@@H]1CC[C@@H]1[C@@]3(C)CCC(NC(=O)c4ccccc4C(=O)O)C(C)(C)[C@@H]3CC[C@]12C (stereo partly drawn) | 90.2% |
| O=C(NNc1nc2cc(F)ccc2n2c(CN3CCCC3)ccc12)c1cnccn1 | -30.9% (active) |
| Cc1ccc2c(n1)C(=O)C(Cl)=C(Nc1ccc(C#N)cc1)C2=O | 17.4% |
| CC1=C(C)C(=O)C(Nc2cccc(C(=O)OC(C)(C)C)c2)=C(Cl)C1=O | 68% |
| COc1cc2oc(-c3cccc(NC(=O)c4cc(N)ccc4Cl)c3)cc(=O)c2c(OC)c1OC | 99.7% |
| COc1ccccc1NCc1cccn1Cc1ccc(F)cc1 | 104% |
| O=C1c2c(c3c4cc(O)ccc4oc3c3[nH]c4ccccc4c23)C(=O)N1O | 9.22% (active) |
| CCCn1cnc2c(c1=N)C(c1ccc(Cl)cc1)c1sc3c(CC)cccc3c1O2 (stereo not drawn) | 0.217% (active) |
| O=[N+]([O-])c1ccc(NC(=S)NNC(=S)Nc2ccc(F)cc2)cc1 | 84.8% |
| CN1CC[C@@H]2[C@@]3(C)CC[C@H](O)C(C)(C)[C@@H]3CC[C@@]2(C)[C@]2(C)CC[C@@]3(CO)CCC(C)(C)C[C@@H]3C12 (stereo partly drawn) | 79.6% |
| O=C(/C=C/c1ccccc1Cl)Nc1ncc(Cc2cc(Cl)ccc2Cl)s1 | 3.08% (active) |
| CCCCCCCCCC(=O)NC(C)(C)C(=O)N1CCC[C@H]1C(=O)N[C@@H](CC(C)C)C(=O)N[C@@](C)(CC)C(=O)N[C@@H](CCC(N)=O)C(=O)N[C@H](CCC(N)=O)C(=O)NC(C)(C)C(=O)NC(C)(C)C(=O)N[C@@H](CCC(N)=O)C(=O)N[C@H](CC(C)C)C(=O)N[C@H](CO)CC(C)C | -76.7% (active) and -39.4% (active) |
| O=C(Nc1nc2ccc([N+](=O)[O-])cc2s1)Nc1ccccc1Br | 37.1% |
| O=C(CSc1nnc(-c2ccc(Cl)cc2)n1-c1ccccc1)Nc1cccc(F)c1 | 71.7% |

| Compound | growth |
| --- | --- |
| Nn1c(N/N=C/c2nc3ccccc3s2)n[nH]c1=S | 136% |
| COc1cccc(-c2nn(-c3ccccc3)cc2-c2ccnc(N3CCN(C(=O)c4ccccc4)CC3)c2)c1 | 34.8% |
| c1cn2c(ccc3nc(-c4cn[nH]c4)c4c(c32)CCCC4)n1 | 73.8% |
| CC1(C)[C@@H](O)CC[C@]2(C)[C@H]3CC[C@@H]4[C@H]5[C@H](C(=O)/C=C\c6ccc([N+](=O)[O-])cc6)CC[C@]5(O)CC[C@@]4(C)[C@]3(C)CC[C@@H]12 | 27.9% |
| CCCc1cc2cc(-n3nc(CC)c4c3CC(C)(C)CC4=O)cc(NC3CCC(O)CC3)c2c(=O)[nH]1 (stereo not drawn) | -2.33% (active) |
| Cc1ccc(CSc2nc(-c3ccc(Cl)cc3)c(C#N)c(N3CCOCC3)n2)cc1 | 98.2% |
| Cn1cc(-c2nn3cc(-c4ccncc4)nc3s2)c2cc(Cl)ccc21 | -16% (active) |
| O=C(CN1C(=O)CSC1=O)Nc1ccc(C(=O)/C=C/c2cc3ccccc3nc2Cl)cc1 | 71.9% |
| CN1CCN(CCCCCC(=O)Nc2nc(-c3cccc(NS(=O)(=O)c4cccc5c(N(C)C)cccc45)c3)cs2)CC1 | 75.1% |
| O=c1[nH][nH]c(-c2ccc(F)cc2)c1-c1nc2ccccc2s1 | 103% |
| CC/C(=C/c1cc(OC)ccc1O)c1ccc2cc(OC)ccc2[o+]1 | 6.9% (active) |
| COc1cccc2c1C=CC1(O2)Oc2cccc(OC)c2C=C1C (stereo not drawn) | 0.839% (active) |
| CN1CCN(Cc2ccc(NC(=O)c3cncc(C#Cc4cnn5cccnc45)c3)cc2C(F)(F)F)CC1 | -19% (active) |
| CCNC(=O)Oc1ccc(/C(=C(/C)c2ccccc2)c2ccc(OCCN3CCCCCC3)cc2)cc1 | -19.2% (active) |
| CCCCN1C(=O)/C(=c2\sc3n(c2=O)C2C(NN=3)N(CC)C(=O)N2CC)c2cccc(C)c21 (stereo not drawn) | 2.95% (active) |
| NC/C(=C/F)COc1ccc2nc(NCc3cccnc3)oc2c1 | 125% |
